Measurements from PubChem BioAssay AID1347404 (Pan Lab, Icahn School of Medicine at Mount Sinai, 2020).
Hit rate of the full screen: of about 140,000 compounds, about 860 (0.61%) were called active. This is one part of a sample in which actives are shown more often than they occur. Rule as the data show it: active = inhibition above about 25%; inactive = the rest.

These compounds were tested against E3 ubiquitin-protein ligase RBX1 (Homo sapiens) + Cullin-1 (Homo sapiens) (UniProt P62877+Q13616) (assay: blocks human RBX1-Cullin-1 di-ubiquitin formation (AID 1347404)). Details: in vitro K48 di-Ub FRET, acceptor:donor ratio, 45 min; at 10 µM; stronger effect = higher value.
Chain of E3 ubiquitin-protein ligase RBX1 (Homo sapiens) + Cullin-1 (Homo sapiens) (P62877 whole entry, looked up): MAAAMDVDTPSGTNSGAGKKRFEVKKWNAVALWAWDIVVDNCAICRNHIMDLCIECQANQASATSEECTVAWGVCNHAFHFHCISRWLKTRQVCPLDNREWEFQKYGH
Chain of E3 ubiquitin-protein ligase RBX1 (Homo sapiens) + Cullin-1 (Homo sapiens) (Q13616 whole entry, looked up): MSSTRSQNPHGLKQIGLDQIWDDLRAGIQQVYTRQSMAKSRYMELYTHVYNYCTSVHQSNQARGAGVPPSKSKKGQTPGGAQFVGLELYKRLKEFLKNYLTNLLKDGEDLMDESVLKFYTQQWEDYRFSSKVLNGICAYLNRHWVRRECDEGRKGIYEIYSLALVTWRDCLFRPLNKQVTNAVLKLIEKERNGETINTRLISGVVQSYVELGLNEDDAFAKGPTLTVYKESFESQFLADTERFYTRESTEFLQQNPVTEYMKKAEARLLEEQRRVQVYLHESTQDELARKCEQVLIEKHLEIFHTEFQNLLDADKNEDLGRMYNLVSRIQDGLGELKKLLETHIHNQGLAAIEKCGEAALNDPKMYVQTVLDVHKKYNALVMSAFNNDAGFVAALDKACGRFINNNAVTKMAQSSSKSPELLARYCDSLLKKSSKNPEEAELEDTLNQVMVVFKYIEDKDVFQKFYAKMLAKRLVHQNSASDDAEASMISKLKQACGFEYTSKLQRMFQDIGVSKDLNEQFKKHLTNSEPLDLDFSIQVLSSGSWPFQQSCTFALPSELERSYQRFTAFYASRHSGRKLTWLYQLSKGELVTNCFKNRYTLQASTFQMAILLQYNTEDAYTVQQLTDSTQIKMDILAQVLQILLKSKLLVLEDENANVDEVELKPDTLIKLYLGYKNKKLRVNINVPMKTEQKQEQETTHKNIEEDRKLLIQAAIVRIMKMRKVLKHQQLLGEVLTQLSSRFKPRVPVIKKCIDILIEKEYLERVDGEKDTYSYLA
`CC(=O)c1ccc(NC(=O)CCCC(=O)OCC(=O)c2ccc(-c3ccccc3)cc2)cc1` was tested, and the inhibition was -6.85% (inactive).
With `CN(C)S(=O)(=O)N1CCC(C(=O)Nc2ccc(Cl)c(C(F)(F)F)c2)CC1` the inhibition was 6.61% (inactive).
`Cc1ccc(N2C(=O)/C(=C\c3ccc(Cl)cc3)SC2=S)cc1` was tested, and the inhibition was 8.97% (inactive).
In the case of `CCCCCOc1cccc(OCC(=O)Nc2cccc(OC)c2)c1`, the inhibition was 0.894% (inactive).
With `Cc1ccc(N2C(=O)c3ccccc3NC2c2ccc(OCc3ccccc3)cc2)cc1` (configuration not stated) the inhibition was 8.59% (inactive).
For `Cc1ccccc1CS(=O)(=O)N1CCC(Cc2ccccc2)CC1`, the inhibition was 8.78% (inactive).
In the case of `Cc1cnc(Sc2nccn2C)c([N+](=O)[O-])c1`, the inhibition was -1.03% (inactive).
`COc1ccc(OC)c(/C=C/C(=O)c2ccc(OC)c(OC)c2)c1` was tested, and the inhibition was -2.06% (inactive).
With `NC(=O)c1ccccc1NC(=O)c1ccc(CN2CCCCC2)cc1` the inhibition was 4.02% (inactive).
With `COC(=O)c1cc2ccccc2n1C` the inhibition was -2.5% (inactive).
With `Nc1scc2c1c(=O)oc1ccccc12` the inhibition was 57% (active).
`O=C(Nc1ccc(S(=O)(=O)O)c2cc(S(=O)(=O)O)cc(O)c12)c1ccccc1` was tested, and the inhibition was 63.3% (active).
In the case of `CCCCNC(=O)c1nnn(-c2ccccc2)c1C`, the inhibition was 9.64% (inactive).
`Cc1ccc(C)c(-n2nnc(C(=O)Nc3ccc(N4CCN(C)CC4)cc3)c2C)c1` was tested, and the inhibition was 12.2% (inactive).
In the case of `COCCN(C)C(=O)c1cc(NC(=O)c2ccccc2)cc2ncn(C3CCCC3)c12`, the inhibition was 12.6% (inactive).
With `COC(=O)COc1ccc(/C=N/NC(=O)c2ccc(N(Cc3ccccc3Cl)S(C)(=O)=O)cc2)cc1` the inhibition was -4.5% (inactive).
`C=CCNC(=O)C1CCN(S(=O)(=O)N(C)C)CC1` was tested, and the inhibition was 8.77% (inactive).
`CC1CCN(CC(O)COC2CC3CCC2(C)C3(C)C)CC1` (configuration not stated) was tested, and the inhibition was 0.492% (inactive).
For `O=C(c1ccco1)N(Cc1cccs1)c1ccc(O)cc1`, the inhibition was -0.924% (inactive).
`Nc1ccc([N+](=O)[O-])cc1OCc1ccccc1` was tested, and the inhibition was 6.18% (inactive).
For `Clc1ccc(C2=CSC3=Nc4cccc5cccc(c45)N23)cc1`, the inhibition was 86.8% (active).
For `CN(C)CCOCCOC(c1ccccc1)c1ccccc1C(F)(F)F` (configuration not stated), the inhibition was 0.845% (inactive).
In the case of `CCOC(=O)C(C(=O)OCC)c1ccc(OC)cc1[N+](=O)[O-]`, the inhibition was 2.12% (inactive).
With `CC(=O)N1N=C(c2ccc(Cl)cc2Cl)CC1c1ccccc1` (configuration not stated) the inhibition was -1.24% (inactive).
`CC(C)(C)NS(=O)(=O)Cc1ccc(Cl)cc1Cl` was tested, and the inhibition was 7.68% (inactive).
For `CCn1cc(/C=C2\SC(=O)N(CC(=O)Nc3cccc(C)c3)C2=O)c2ccccc21`, the inhibition was 0.178% (inactive).
For `Cc1ccc(OCc2ccc(C(=O)N/N=C/c3sccc3C)cc2)cc1C`, the inhibition was -9.15% (inactive).
In the case of `COc1ccc(C(=O)Nc2ccc3nc(N4CCCCC4)cc(C)c3c2)cc1OC`, the inhibition was -8.5% (inactive).
With `Cc1scc(Cc2csc(C)c2C)c1C` the inhibition was -4.02% (inactive).
`COc1cccc(-c2nn3c(-c4cccc(C(F)(F)F)c4)nnc3s2)c1` was tested, and the inhibition was -4.15% (inactive).
In the case of `Cc1cc(C(=O)O)ccc1NCc1ccccc1`, the inhibition was 15.3% (inactive).
In the case of `O=c1cc(Cl)c2ccccc2o1`, the inhibition was -4.6% (inactive).
In the case of `O=C(/C=C/c1ccc([N+](=O)[O-])o1)c1ccco1`, the inhibition was -10.2% (inactive).
In the case of `CCOC(=O)C1C(C)=NC(=O)NC1c1cn(-c2ccccc2)nc1-c1ccc(Cl)cc1` (configuration not stated), the inhibition was -6.88% (inactive).
For `COc1ccc(-c2n[nH]c(=O)c3ccccc23)cc1`, the inhibition was 0.605% (inactive).
With `Cc1ccc(-c2csc(NNC(=O)c3ccccc3)n2)cc1` the inhibition was -5.78% (inactive).
`O=C1C2CCCN2C(=O)N1CCCCN1CCN(c2cccc(C(F)(F)F)c2)CC1` (configuration not stated) was tested, and the inhibition was -6.27% (inactive).
For `CCOc1ccc(-n2c(Sc3c(N)c4c5c(sc4[nH]c3=O)CCC5)nnc2-c2nn(C)c(C)c2Cl)cc1`, the inhibition was -4.22% (inactive).
`CC(=O)Nc1cc(C)ccc1[N+](=O)[O-]` was tested, and the inhibition was -2.27% (inactive).
With `COc1ccc(/C=C/C(=O)c2cc3ccccc3oc2=O)c(OC)c1` the inhibition was -5.94% (inactive).
In the case of `Cc1ccccc1Cn1cc(C(=O)N2CCN(C3CCCC3)CC2)nn1`, the inhibition was 14.7% (inactive).
`COc1cccc(C(=O)NC2(C(F)(F)F)C(=O)N=C3C2C(=O)NC(=O)N3c2ccc(C)cc2)c1` (configuration not stated) was tested, and the inhibition was -7.22% (inactive).
`Cc1nc2c(sc3nc4ccccc4nc32)c(=O)[nH]1` was tested, and the inhibition was -2.71% (inactive).
`C#CCOc1ccc(/C=C2\SC(=S)N(c3cccc(C(=O)O)c3)C2=O)cc1OC` was tested, and the inhibition was -1.21% (inactive).
With `CCCNC(=O)c1nnn(-c2ccc(C)cc2)c1C` the inhibition was 2.76% (inactive).
In the case of `O=C(NC(=S)N1CCCC1)c1ccc(Br)o1`, the inhibition was 4.57% (inactive).
For `CCN(CC1CCN(C2CCN(C)CC2)CC1)C(=O)c1occc1C`, the inhibition was 9.69% (inactive).
For `CCOC(=O)C1=C(C)N=c2s/c(=C\c3cccnc3)c(=O)n2C1c1ccc(OC)c(Br)c1` (configuration not stated), the inhibition was -5.43% (inactive).
With `Cc1[nH]c2ccccc2c1C(c1cccnc1)N1CCN(c2ccc(F)cc2)CC1` (configuration not stated) the inhibition was 2.08% (inactive).
With `C=CCn1c(SCC(=O)c2ccccc2)nc2ccccc2c1=O` the inhibition was 2.49% (inactive).
For `CCc1nccn1CCC(=O)NCc1nc(-c2ccc(NC(=O)c3ccc(COC)o3)cc2)oc1C`, the inhibition was -7.82% (inactive).
For `CCOc1ccc(/C=C2\C(=O)NN(c3ccc(Cl)c(Cl)c3)C2=O)cc1OCC`, the inhibition was 1.02% (inactive).
`CCc1ccc(-c2cc(C(F)(F)F)n3nc(C(=O)N(C)Cc4cnn(C)c4C)cc3n2)s1` was tested, and the inhibition was -10.3% (inactive).
`N#Cc1cccc(-c2cccc(-c3ccn[nH]3)c2)c1` was tested, and the inhibition was 2.7% (inactive).
`CCC(C1=NN2C(=N)/C(=C\c3ccc(OC(=O)c4ccco4)cc3)C(=O)N=C2S1)c1ccccc1` (configuration not stated) was tested, and the inhibition was -6.1% (inactive).
In the case of `CCOc1cc(/C=C2/C(=O)NN(c3ccc(CC)cc3)C2=O)c(Br)c(Br)c1O`, the inhibition was 54.1% (active).
With `CCOc1cccc(CC(=O)N2CCc3c([nH]c4ccccc34)C2c2ccc(F)cc2)c1OCC` (configuration not stated) the inhibition was 1.07% (inactive).
`Cc1nc2ccccc2n1/N=C/c1ccccc1` was tested, and the inhibition was 3.45% (inactive).
With `Cc1ccc(CCC(=O)NCc2ccc(Cl)cc2)cc1` the inhibition was -2.97% (inactive).
In the case of `CC1=NC(=O)C(C#N)=C(C)C1CSCc1ccco1` (configuration not stated), the inhibition was 0.332% (inactive).
`CCCCc1nnc(SCC2=Nc3ccc(F)cc3C(=O)C2)n1C` was tested, and the inhibition was -6.52% (inactive).
In the case of `Cc1nn(-c2ccccc2)c(Cl)c1C1c2c(n[nH]c2-c2ccccc2)OC(=N)C1C#N` (configuration not stated), the inhibition was -6.2% (inactive).
`Nc1c(S(=O)(=O)O)cc(Nc2ccc(-c3ccc(Nc4cc(S(=O)(=O)O)c(N)c5c4C(=O)c4ccccc4C5=O)cc3)cc2)c2c1C(=O)c1ccccc1C2=O` was tested, and the inhibition was 94.8% (active).
`COCCNC(=O)C1CCN(c2nc(C)c3cc(C)c(C)cc3n2)CC1` was tested, and the inhibition was -4.41% (inactive).
In the case of `O=C(Nc1ccccc1Cl)c1cc(-c2ccc(Cl)s2)nc2ccccc12`, the inhibition was -7.97% (inactive).
`Cc1cccc(C(=O)Nc2ccc(C)cc2C)c1` was tested, and the inhibition was -1.04% (inactive).
With `CC1=Nc2nnnn2C(c2ccc(Br)cc2)C1C(=O)Nc1ccccc1` (configuration not stated) the inhibition was 0.6% (inactive).
`Brc1ccc(C#Cc2cccs2)cc1` was tested, and the inhibition was -4.29% (inactive).
For `O=C1SC(=Nc2ccccc2)N=C1Cc1cccc(OC(=O)c2ccccc2)c1`, the inhibition was 2.05% (inactive).
For `CN(C)c1ccc(/C=C2\SC(=N)N(c3nccs3)C2=O)cc1`, the inhibition was -5.77% (inactive).
For `Fc1cc(Br)cc2c1NC(c1ccccc1C(F)(F)F)C1CC=CC21` (configuration not stated), the inhibition was 1.76% (inactive).
In the case of `OCc1ccc(-c2cc(Cl)cc(Cl)c2)o1`, the inhibition was -5.33% (inactive).
In the case of `CN1CCC(N2CCCC2C(=O)Nc2ccc(-c3cccc(F)c3)cc2)CC1` (configuration not stated), the inhibition was -3.33% (inactive).
With `CCOC(=O)C1=C(C)N=c2s/c(=C\c3cc(C)n(-c4ccc(Br)cc4)c3C)c(=O)n2C1c1ccccc1Cl` (configuration not stated) the inhibition was -10.4% (inactive).
For `Cc1cc(/C=C2\C(=O)NC(=S)N(c3ccc(Cl)cc3)C2=O)c(C)n1-c1ccccc1`, the inhibition was 1.69% (inactive).
For `CC(O)c1cn(C2CCN(c3nc4ccccc4s3)CC2)nn1` (configuration not stated), the inhibition was 4.88% (inactive).
For `Cn1c(=O)c2c(nc(SCC(=O)Nc3ccc(OC(F)(F)F)cc3)n2Cc2cccc(Cl)c2)n(C)c1=O`, the inhibition was 10% (inactive).
For `O=C(O)c1ccc2c(c1)[C@@H]1C=CC[C@@H]1[C@H](c1ccc3c4c(cccc14)CC3)N2`, the inhibition was 99.3% (active).
`c1cc2nsnc2cc1CN1CCCC(Nc2ccc3c(c2)OCO3)C1` (configuration not stated) was tested, and the inhibition was 2.61% (inactive).
In the case of `Cc1ccc(C(=O)Nc2ccc(-c3nnc(SCC(=O)Nc4ccc(F)cc4)n3C)cc2)cc1`, the inhibition was 2.28% (inactive).
`COC(=O)c1cccc(COC(=O)c2ccc(NC(C)=O)cc2)c1` was tested, and the inhibition was 1.6% (inactive).
For `COc1ccc2c(c1)CCCN2Cn1nc(COc2ccc(C3CCCCC3)cc2)n(C)c1=S`, the inhibition was 0.371% (inactive).
